Test results published in the supplement of paper PMC7411640.
Counter-ions that a name gives are not always drawn.

Tested on: MDA-MB-468
Assay: phospho-S6 immunofluorescence (DAPI-normalised), per-plate z-score; higher = higher phospho-S6 signal (less pathway suppression)
Settings: 24 h
Experimental: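 GPCR-targeted compound library (MedChemExpress HY-L006) tested on MDA-MB-468 PTEN-null TNBC cells in 384-well plates at 0.1, 1 or 10 uM, combined with vehicle, GDC0941 450 nM or lapatinib 1 uM, for 24 h. Phospho-S6 (S240/244) immunofluorescence normalised to DAPI and expressed as a per-plate z-score; values are the mean of biological triplicates.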

Row | Compound | phospho-S6 immunofluorescence (z-score) (co-treatment: GDC0941 450 nM) | phospho-S6 immunofluorescence (z-score) (co-treatment: lapatinib 1 uM) | phospho-S6 immunofluorescence (z-score) (co-treatment: vehicle)
1 | C[N+]1(C)[C@@H]2C[C@@H](OC(=O)C(O)(c3cccs3)c3cccs3)C[C@H]1[C@@H]1O[C@@H]12 [Tiotropium (Bromide)] (compound 10 µM) | -0.58 | 0.42 | -0.69
2 | CCN(CC)CCOC(=O)[C@@H](Cc1cccc2ccccc12)C[C@@H]1CCCO1 [Naftidrofuryl (oxalate)] (compound 10 µM) | -1.27 | -0.87 | -1.37
3 | COc1ccc(NS(=O)(=O)c2sc3ccc(Cl)cc3c2C)cc1N1CCNCC1 (compound 10 µM) | 0.28 | -1 | 0.35
4 | Cc1cc(Cn2cnc3c2CC(C(=O)O)N(C(=O)C(c2ccccc2)c2ccccc2)C3)ccc1N(C)C (stereo not given) (compound 10 µM) | -0.71 | 0.17 | 0.29
5 | CNC(=O)c1cnn(-c2nc(N)c3ncn([C@@H]4O[C@H](CO)[C@@H](O)[C@H]4O)c3n2)c1 [Regadenoson] (compound 10 µM) | 1.19 | 1.71 | 0.29
6 | CCCCCCCCOc1ccccc1C(=O)Nc1ccc(C(=O)OCC[N+](C)(CC)CC)cc1 [Otilonium (bromide)] (compound 10 µM) | -1.43 | 2.8 | 0.94
7 | Fc1ccc(-c2cncc(CN3CCN(c4cccc5c4OCCO5)CC3)c2)cc1 [Adoprazine] (compound 10 µM) | -2.84 | -1.05 | -2.49
8 | C[C@@H](NCCCc1cccc(C(F)(F)F)c1)c1cccc2ccccc12 [Cinacalcet (hydrochloride)] (compound 10 µM) | -5.88 | -11.2 | -9.18
9 | NC[C@H](O)c1ccc(O)c(O)c1 [Norepinephrine (bitartrate monohydrate)] (compound 10 µM) | 0.52 | 1.81 | 0.17
10 | O=C1c2cccc3c2[C@H](CCC3)CN1[C@@H]1CN2CCC1CC2 [Palonosetron (Hydrochloride)] (compound 10 µM) | -0.7 | 0.4 | -0.33
11 | NC(=O)C(c1ccccc1)(c1ccccc1)[C@@H]1CCN(CCc2ccc3c(c2)CCO3)C1 [Darifenacin (hydrobromide)] (compound 10 µM) | -1.6 | -1.5 | 0.03
12 | CCC1(c2c[nH]cn2)Cc2ccccc2C1 [Atipamezole (hydrochloride)] (compound 10 µM) | -0.61 | 0.37 | 1.24
13 | Cc1cccc(C#Cc2ccccc2)n1 [MPEP (Hydrochloride)] (compound 10 µM) | -0.92 | 0.68 | -0.14
14 | C=CCc1ccccc1OCC(O)CNC(C)C (stereo not given) [Alprenolol (hydrochloride)] (compound 10 µM) | 0.45 | -0.09 | 1.12
15 | Cc1ccc(C)c(OCCn2cc(C(=O)O)c3ccccc32)c1 (compound 10 µM) | 0.61 | -0.34 | -0.21
16 | C=CCN1CCc2nc(N)sc2CC1 (compound 10 µM) | 0.68 | 0.22 | 0.33
17 | CC(C)N(CCCCOCC(=O)O)c1cnc(-c2ccccc2)c(-c2ccccc2)n1 (compound 10 µM) | 1.34 | 1.89 | 0.56
18 | CN1CCN(C(=O)c2cc3cc(Cl)ccc3[nH]2)CC1 (compound 10 µM) | 0.27 | -0.96 | 0.18
19 | C[C@]12C=CC(=O)C=C1CC[C@H]1[C@@H]3C[C@@H](O)[C@](O)(C(=O)CO)[C@@]3(C)C[C@H](O)[C@@]12F [Triamcinolone] (compound 10 µM) | 0.04 | 0.82 | 0.94
20 | COc1ccc(/C=C/C(=O)Nc2ccccc2C(=O)O)cc1OC [Tranilast] (compound 10 µM) | 1.77 | -0.19 | 0.33
21 | Cn1c(=O)c2c(ncn2CC(O)CO)n(C)c1=O (stereo not given) [Diphylline] (compound 10 µM) | -0.54 | -0.14 | -0.15
22 | Nc1nc(NCCc2ccc(O)cc2)nc2nc(-c3ccco3)nn12 (compound 10 µM) | -1.88 | 0.67 | 1.01
23 | CC(C)(N)C(=O)N[C@H](COCc1ccccc1)C(=O)N1CCC2(CC1)CN(S(C)(=O)=O)c1ccccc12 [Ibutamoren (Mesylate)] (compound 10 µM) | -2.77 | -7.75 | -5.38
24 | Cc1noc(-c2ccc(-c3ccc(CC(=O)O)cc3)cc2)c1NC(=O)O[C@H](C)c1ccccc1 [AM095 (free acid)] (compound 10 µM) | 1.08 | 0.37 | 0.82
25 | COc1ccccc1N1CCN(CC(O)COc2cccc3ccccc23)CC1 (stereo not given) [Naftopidil] (compound 10 µM) | -0.13 | -0.63 | 0.64

Row | Compound | phospho-S6 immunofluorescence (z-score) (co-treatment: GDC0941 450 nM) | phospho-S6 immunofluorescence (z-score) (co-treatment: lapatinib 1 uM) | phospho-S6 immunofluorescence (z-score) (co-treatment: vehicle)
26 | O=c1cc(CN2CCOCC2)occ1OCCCCCSc1ccnc2cc(C(F)(F)F)ccc12 (compound 10 µM) | -2.93 | -3.04 | -3.82
27 | NCCCC[C@H](NC(=O)[C@@H]1CCCN1C(=O)[C@@H]1CSSC[C@H](NC(=O)CNC(=O)CNC(=O)CN)C(=O)N[C@@H](Cc2ccc(O)cc2)C(=O)N[C@@H](Cc2ccccc2)C(=O)N[C@@H](CCC(N)=O)C(=O)N[C@@H](CC(N)=O)C(=O)N1)C(=O)NCC(N)=O [Terlipressin] (compound 10 µM) | 0.05 | 0.98 | 0.08
28 | C[N+]1(C)CCC(=C(c2ccccc2)c2ccccc2)CC1 [Diphenmanil (methylsulfate)] (compound 10 µM) | 0.46 | 0.06 | 0.8
29 | C[C@]12C=CC(=O)C=C1CC[C@@H]1[C@@H]2[C@@H](O)C[C@@]2(C)[C@H]1CC[C@]2(O)C(=O)CO [Prednisolone] (compound 10 µM) | 0.01 | 1.18 | 0.05
30 | CCCN[C@@H]1CCc2nc(N)sc2C1 [Dexpramipexole (dihydrochloride)] (compound 10 µM) | 1.16 | 0.15 | 0.4
31 | Cc1c(CC(=O)O)c2cccnc2n1Cc1ccc(S(C)(=O)=O)cc1C(F)(F)F [Fevipiprant] (compound 10 µM) | -2.62 | -1.74 | -0.9
32 | CC(C)N(CC[C@H](c1ccccc1)c1cc(CO)ccc1O)C(C)C [(R)-5-Hydroxymethyl Tolterodine] (compound 10 µM) | 0.35 | 0.44 | 0.11
33 | CC(C)COc1ccc(CNC(=O)N(Cc2ccc(F)cc2)C2CCN(C)CC2)cc1 [Pimavanserin] (compound 10 µM) | -2.66 | -2.95 | -2.1
34 | CC[C@H](C)[C@H](NC(=O)[C@H](Cc1ccc(O)cc1)NC(=O)[C@@H](NC(=O)[C@H](CCCNC(=N)N)NC(=O)[C@@H](N)CC(=O)O)C(C)C)C(=O)N[C@@H](Cc1c[nH]cn1)C(=O)N1CCC[C@H]1C(=O)O [Angiotensin (1-7)] (compound 10 µM) | 0.11 | 0.71 | -0.4
35 | CC(C)(C(=O)O)c1ccc(C(O)CCCN2CCC(C(O)(c3ccccc3)c3ccccc3)CC2)cc1 (stereo not given) [Fexofenadine (hydrochloride)] (compound 10 µM) | -0.31 | -0.84 | -0.42
36 | Oc1cc2c(cc1O)C(c1ccccc1)CNCC2 (stereo not given) (compound 10 µM) | 0.77 | 0.35 | 1.06
37 | COc1cc2nc(N(C)CCCNC(=O)C3CCCO3)nc(N)c2cc1OC (stereo not given) [Alfuzosin] (compound 10 µM) | 0.81 | 0.71 | -0.19
38 | CCc1c(C)[nH]c2c1C(=O)C(CN1CCOCC1)CC2 (stereo not given) [Molindone (hydrochloride)] (compound 10 µM) | -0.5 | 0.28 | 0.19
39 | COc1cc2c(cc1OC)CN(C(=O)[C@@H](NCc1ccncc1)C(C)(C)C)CC2 (compound 10 µM) | 0.85 | 0.87 | -0.05
40 | CC(=O)Oc1cc2c(s1)CCN(C(C(=O)C1CC1)c1ccccc1F)C2 (stereo not given) [Prasugrel] (compound 10 µM) | -1.29 | 1.92 | -0.48
41 | CN1CC2c3ccccc3Oc3ccc(Cl)cc3C2C1 (stereo not given) [Asenapine (hydrochloride)] (compound 10 µM) | -0.8 | -2.17 | 0
42 | COc1cc(NC(=O)CCN2CCC(OC(=O)Nc3ccccc3-c3ccccc3)CC2)c(Cl)cc1CNC[C@H](O)c1ccc(O)c2[nH]c(=O)ccc12 [Batefenterol] (compound 10 µM) | -3.26 | -4.13 | 0.38
43 | Nc1nccc(/C=C/c2ccccc2)n1 (compound 10 µM) | -1.32 | -0.81 | 0.3
44 | CCOc1nc2cccc(C(=O)OC(C)OC(=O)OC3CCCCC3)c2n1Cc1ccc(-c2ccccc2-c2nn[nH]n2)cc1 (stereo not given) [Candesartan (Cilexetil)] (compound 10 µM) | -1.58 | 0.17 | -1.08
45 | Cc1ccc2c(c1CCC(=O)O)CC[C@@H](NS(=O)(=O)c1ccc(Cl)cc1)C2 [Terutroban] (compound 10 µM) | -0.9 | 0.55 | -0.1
46 | CC1=C(C)C(=O)C(C(CCCCCC(=O)O)c2ccccc2)=C(C)C1=O (stereo not given) [Seratrodast] (compound 10 µM) | 1.01 | 1.15 | 0.08
47 | CC(C)(Cc1ccc2ccccc2c1)NC[C@@H](O)COc1cccc(Cl)c1C#N [NPS-2143 (hydrochloride)] (compound 10 µM) | -6 | -12.2 | -9.7
48 | Cc1noc(-c2ccc(-c3ccc(CC(=O)O)cc3)cc2)c1NC(=O)O[C@H](C)c1ccccc1 (compound 10 µM) | 0.62 | 1.57 | 0.63
49 | Cc1noc(NS(=O)(=O)c2ccc(N)cc2)c1C [Sulfisoxazole] (compound 10 µM) | 1.15 | -0.03 | 0.55
50 | CCN(CC)CCNC(=O)c1cc(Cl)c(N)cc1OC [Metoclopramide (hydrochloride hydrate)] (compound 10 µM) | -0.35 | 0.77 | 0.05
